Shown are actives, neighbours in structure and some others; about 3% of the full set was active somewhere.
GCN5L2 inh = inhibitors of human GCN5L2 histone acetyltransferase | Q92830 | GCN5L2 HAT assay, ThioGlo1 CoA-SH fluorescence | Potency, µM (titrated, usually from 58.9 µM), for the others: at the top dose activity change, negative = inhibition, usual class: inhibitors | actives 0.21% (n = 390,000) | AID 504327; also: % is scaled to controls: 0 for no effect and ±100 for the full control effect
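ThioGlo1-coupled HAT assay: 20nM GCN5L2, 70uM acetyl-CoA, 75uM H3(1-25) peptide, pH 7.5. Fluorescence read at 340/540nm at start and after 20 min at room temperature.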
VDR inhibitor = blocks the human vitamin D receptor. actives 0.93% (n = 400,000). Potency, µM, for the others: max response, negative = inhibition, most hits filed as inhibitors. AID 504847. P11473. VDR-SRC2-3 peptide fluorescence polarization, 2 h; also: % is scaled to controls: 0 for no effect and ±100 for the full control effect
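Signal is fluorescence polarization, reporting how far test compounds block the interaction of VDR with the SRC2-3 coregulator peptide after a 2 h room-temperature incubation.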
PLK1 PBD block = inhibitors of human PLK1 polo-box domain binding | Potency, µM, inactives show max response, negative = inhibition, actives largely listed as inhibitors | P53350 | AID 720504 | Plk1 PBD binding of FITC phosphopeptide, fluorescence polarization | actives 2.8% (n = 360,000); also: series mostly up to about 57 µM; % is scaled to controls: 0 for no effect and ±100 for the full control effect; nearly all actives have a fitted effect of over 65% in size
TSG101-PTAP inh = blocks PTAP/TSG101 interaction to inhibit HIV-1 budding. Fluorescence polarization, FITC-PTAP peptide / Tsg101 binding. Q99816. Potency, µM (doses to about 115 µM), without a hit: at the top dose activity change, negative = inhibition, most hits filed as inhibitors. AID 493005. 340,000 tested, under 10 active; active = well fitted inhibition curve with a large enough effect in the main read-out, with a control signal flat, not every such curve was filed as active; inconclusive = small, poorly fitted or top-dose-only effect, or effect the other way, or a change in a side signal; inactive = no such curve, though single readings can be large or run the other way; also: % of control where 0% means no effect
Target sequence (Q99816 whole entry, looked up): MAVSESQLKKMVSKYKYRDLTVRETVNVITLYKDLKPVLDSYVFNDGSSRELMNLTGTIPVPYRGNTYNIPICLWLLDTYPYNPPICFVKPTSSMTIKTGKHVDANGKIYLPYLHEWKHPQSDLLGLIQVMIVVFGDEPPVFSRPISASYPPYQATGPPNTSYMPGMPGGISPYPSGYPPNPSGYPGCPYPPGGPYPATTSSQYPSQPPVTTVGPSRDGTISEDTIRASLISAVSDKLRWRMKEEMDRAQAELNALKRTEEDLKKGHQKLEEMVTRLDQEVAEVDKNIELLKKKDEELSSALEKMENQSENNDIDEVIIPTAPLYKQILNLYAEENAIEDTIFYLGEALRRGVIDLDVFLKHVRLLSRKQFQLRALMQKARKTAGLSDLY
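Compounds were pin-transferred onto Tsg101 binding domain (10 uM final) in HEPES pH 7.5 buffer, then FITC-PTAP peptide was added at 50 nM final. After 20 min at RT, polarization reported peptide displacement across a qHTS concentration series.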
USP1-UAF1 inh = blocks the human USP1/UAF1 deubiquitinase complex; O94782; recombinant USP1/UAF1, Ub-Rhodamine cleavage fluorescence; Potency, µM (series often up to 57.1 µM), for the others: at the top dose activity change, negative = inhibition, hits mostly inhibitors; actives 0.23% (n = 390,000); AID 743255; also: % is scaled to controls: 0 for no effect and ±100 for the full control effect; nearly all actives have a fitted effect of over 60% in size
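Step one: compound is pinned into 1nM USP1/UAF1 in HEPES pH 7.8 buffer with TCEP. Step two: 15 min room-temperature incubation. Step three: Ub-Rho (150nM final) starts cleavage, tracked by fluorescence over six one-minute reads.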
* = called active by the depositor; ? = inconclusive; / = no result given; ! = not confirmed by another sample; [ ] = another dose, or the depositor's remark. Unless noted, calls follow the shape of the dose curve; as a rule, active = well fitted curve in the direction sought with a large enough effect; inconclusive = small, poorly fitted or top-dose-only effect, or another doubt; inactive = no such curve, though single readings can be large; an effect the other way counts as inactive or inconclusive. Potency is read from the fitted curve at half-maximal effect.

SMILES	GCN5L2 inh	VDR inhibitor	PLK1 PBD block	TSG101-PTAP inh	USP1-UAF1 inh
Cc1c(N=Nc2ccc(O)cc2)c(=O)n(-c2ccccc2)n1C	-2%	-2%	-6%	0%	-12%
O=C(Nc1sc2c(c1C(=O)O)CCCCC2)c1ccccc1	-7%	?	19µM*	-6%	-23%
O=C(NC1(C(F)(F)F)C(=O)Nc2c1c(=O)[nH]c(=O)n2-c1ccc(F)cc1)c1ccccc1 (stereo unspecified)	-7%	-1%	/	/	-17%
O=C(c1ccccc1)n1nc(-c2ccco2)nc1NCc1ccccc1Cl	-12%	6%	/	/	-12%
CCOC(=O)c1c(NC(=O)c2ccccc2N(C)S(=O)(=O)c2ccccc2)sc2c1CCCC2	32µM*	-2%	-12%	-4%	-9%
CCCc1[nH][nH]c(=O)c1C(c1cccc(Cl)c1)C(C#N)C#N (stereo unspecified)	-6%	-25%	11µM*	-3%	-11%
CCCc1sc(N2CCCC(C(N)=O)C2)nc1-c1ccccc1 (stereo unspecified)	3%	79µM*	24µM*	-8%	-25%
COc1ccccc1-c1cc(-c2ccc(C)cc2)nc(SCc2nnc(-c3ccccc3)o2)c1C#N	-6%	?	21µM*	-6%	-19%
CN(C)C(CNC(=O)c1ccc(-c2ccccc2)cc1)c1ccccc1 (stereo unspecified)	-2%	10%	-1%	1%	-20%
O=C(CN1C(=O)/C(=C\c2ccco2)SC1=S)Nc1ccc(O)cc1C(=O)O	-21%	-13%	17µM*	-5%	?
CCCNS(=O)(=O)c1ccc(CCC(=O)NCc2ccco2)cc1	-1%	-14%	30µM*	-5%	-20%
C=C1C(=O)O[C@@H]2[C@H]3O[C@]3(C)CC/C=C(\C)CC[C@@H]12	-3%	22µM*!	-1%	-3%	-20%
COc1cccc(CN2C(=O)N(c3ccc(C)cc3)C(=O)C2CC(=O)Nc2cc(OC)cc(OC)c2)c1 (stereo unspecified)	-6%	13%	/	/	-9%
Cc1ccc(N2CC(C(=O)Nc3nnc(SCC(=O)NCC4CCCO4)s3)CC2=O)cc1C (stereo unspecified)	-23%	-22%	-7%	/	-12%
O=S(=O)(c1ccc(NC(=S)N2CCN(c3ccccc3F)CC2)cc1)N1CCOCC1	-8%	-2%	19µM*	-2%	-12%
CN1CC(=O)N(CC(=O)Nc2ccc(OC(F)(F)F)cc2)c2ccccc2C1=O	-1%	3%	/	/	?
COCCC(=O)N1CCC(Oc2ccc(C(=O)N(C)C3CCCCC3)cc2)CC1	-6%	1%	-7%	-1%	-8%
O=C1/C(=C\c2cc(Cl)c(O)c(Cl)c2)SC(=S)N1Cc1ccccc1	-1%	3%	-1%	?	4µM*
Cc1ccc(CN(C(=O)COc2ccc(Br)cc2)C2CCS(=O)(=O)C2)o1 (stereo unspecified)	-2%	?	12µM*	-5%	-21%
Cc1c(C(=O)N2CCN(c3ccc(C(F)(F)F)cn3)CC2)oc2ccccc12	-9%	4%	30µM*	-2%	-20%
Cc1ccc(OCc2nc(-c3ccc(C(=O)N4CCN(c5cc(Cl)ccc5C)CC4)cc3)oc2C)cc1	-8%	-21%	/	/	-10%
CCCC(c1nnnn1Cc1cccs1)N1CCN(C2CCCC2)CC1 (stereo unspecified)	-18%	-27%	27µM*	-5%	-6%
COc1ccc(C(=O)N2c3ccc(C)cc3C(C)(c3ccccc3)CC2(C)C)cc1 (stereo unspecified)	-3%	-6%	/	/	?
C/C(=N\NC(N)=S)C1=CCC2C3CC[C@H]4CC(O)CC[C@]4(C)C3CC[C@]12C (stereo partly specified)	8%	?	17µM*	-1%	-24%
O=S(=O)(NCc1cccc(Br)c1)c1ccc(-c2cc(C(F)(F)F)on2)s1	-1%	15%	/	/	-18%
COC(=O)c1cc2occc2n1Cc1nc(-c2ccc(Cl)cc2)oc1C	1%	?	30µM*	1%	-34%
COC(=O)c1cc2sc(C)cc2n1Cc1ccc(Br)cc1F	-2%	16%	/	/	-19%
C=CCOc1ccccc1C(=O)/C=C1/C(=O)Nc2ccccc21	15%	22µM*	?	-4%	-18%
Cc1ccc(NC(=O)c2oc3ccccc3c2NC(=O)c2cc3ccccc3o2)cc1	-11%	-2%	/	/	-23%
Cn1c(SCC(=O)N2c3ccccc3Sc3ccccc32)nnc1-c1ccco1	-17%	22%	-5%	1%	-26%

Screening results (PubChem BioAssay)
